Rows were chosen to be rich in hits. Some 1.7% of all compounds tested hit in one or more screens of this group.
BH1578 lux ind: quorum light induction in luxS cqsA deficient V. cholerae | activation, % at 18.7 µM | 350,000 compounds, 0.16% hits | V. cholerae BH1578 lux reporter, luminescence, 6 h | AID 588436; in the data active = activation mostly above about 9.7%, no sharp cut-off
MazEF act: activators of E. coli MazEF toxin-antitoxin RNase; FAM/BHQ RNA-DNA oligo cleavage fluorescence, 5 h; activation, % at 20 µM; 350,000 compounds, 0.32% hits; AID 504720; in the data active = activation above about 50%
Target sequence (P0AE70 whole entry, looked up): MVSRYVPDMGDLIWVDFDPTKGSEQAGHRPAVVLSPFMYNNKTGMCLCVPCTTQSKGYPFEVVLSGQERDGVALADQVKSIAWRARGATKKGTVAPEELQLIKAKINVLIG
PfHsp40 yeast: rescue of PfHsp40-mediated yeast toxicity; 340,000 compounds, 0.68% hits; S. cerevisiae expressing PfHsp40, growth rescue, ATP luminescence; growth rescue, % at 12.5 µM; AID 504582; in the data active = growth rescue above about 28%, passing the limit was not always enough;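 also: yeast W303a lacking pdr1 and pdr3 grown in galactose medium; growth measured after three days at 30 °C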
SARS 3CLpro inh: SARS-CoV 3CLpro protease inhibition; P0C6X7; recombinant SARS-CoV 3CLpro, quenched FRET peptide cleavage; inhibition, % at 6 µM; 290,000 compounds, 0.14% hits; AID 1706; in the data active = inhibition above about 12%
VHR inh abs: DUSP3 (human) phosphatase inhibition; P51452; recombinant VHR phosphatase, pNPP absorbance; inhibition, % at 13.3 µM; 290,000 compounds, 0.52% hits; in the data active = inhibition above about 50%
Target sequence (P51452 whole entry, looked up): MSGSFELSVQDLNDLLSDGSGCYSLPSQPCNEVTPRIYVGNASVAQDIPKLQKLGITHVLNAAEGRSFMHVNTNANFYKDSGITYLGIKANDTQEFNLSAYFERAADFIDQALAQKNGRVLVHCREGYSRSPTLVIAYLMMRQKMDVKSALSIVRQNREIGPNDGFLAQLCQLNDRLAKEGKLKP
BJeLR viability: BJeLR cell viability loss; BJeLR (HRASV12) viability, CellTiter-Glo ATP luminescence, 48 h; inhibition, % (concentration not given with the values); 300,000 compounds, 0.17% hits; in the data active = inhibition above about 50%
* hit, by the source's call; i = inactive; u = inconclusive; x = no result given; + = active, no number.

SMILES	BH1578 lux ind	MazEF act	PfHsp40 yeast	SARS 3CLpro inh	VHR inh abs	BJeLR viability
CC1CC(C)CN(C(=O)c2cc3cc(Br)cc(Br)c3o2)C1 (configuration not stated)	0	5	2	-1	22	6
CN(C)c1ccc(/C=N/NC(=O)Cn2nnc3ccccc32)cc1	0	3	-2	10	-5	17
CN(C)C1(CN=Cc2cc(Cl)cc([N+](=O)[O-])c2O)CCCCC1	0	1	42*	4	1	-6
O=C(O)CC(CC(=O)N1CCN(C(=O)c2ccco2)CC1)c1ccccc1 (configuration not stated)	0	-1	-2	-7	-9	11
C=C(C)CN1C(=O)C(C)SC1=NN=C1SCC(=O)N1C (configuration not stated)	-4	-17	x	x	x	x
Cc1c(C(=O)NCc2ccc3c(c2)OCCO3)sc(=O)n1Cc1ccccc1C(F)(F)F	0	x	x	x	x	x
Cc1cc([N+](=O)[O-])cc(/C=N/n2c(C)nc3ccccc3c2=O)c1O	i	0	192*	-1	13	8
O=c1[nH]c(=O)n(-c2ccccc2)c(O)c1/C=C/C=Nc1ccccc1	i	-212	0	-5	40	-1
CCc1ccc(N2CC(C(=O)NC3CCCCC3C)CC2=O)cc1 (configuration not stated)	0	-10	0	-8	31	16
C[C@@H]1CN([C@@H](C)CO)C(=O)CCCn2nncc2CO[C@H]1CN(C)S(=O)(=O)c1ccc(Oc2ccccc2)nc1	-2	5	x	x	x	x
OC(Cn1cncn1)(c1ccc(F)cc1)c1ccc(Cl)cc1 (configuration not stated)	i	9	108*	3	21	5
O=C(NC1=NCCS1)c1csc2ccccc12	1	-1	50*	0	-2	-4
O=C(Cc1ccc(Cl)cc1)c1c[nH]c(C(=O)NCc2cccnc2)c1	0	-6	0	3	20	78*
COC(=O)CSc1nc2cc(C)ccc2cc1C#N	0	260*	2	3	8	2
CC(=O)O[C@@H]1[C@@H](O)[C@@H](O)[C@H](Oc2c(-c3ccc(O)cc3)oc3c(CC=C(C)C)c(O)cc(O)c3c2=O)O[C@H]1C	x	10	x	x	x	-3
O=C(CNC(=O)c1cccc(F)c1)NC1CC1	-3	8	1	x	x	x
Cn1c(=O)c2cc(NC(=O)NCc3ccc(F)cc3)ccc2n1Cc1cccc(C(F)(F)F)c1	0	x	x	x	x	x
Cc1ccc(OCC(=O)NC(=S)Nc2ccc(S(=O)(=O)Nc3cc(C)on3)cc2)c(Br)c1	x	2	73*	9	27	1
Cc1cccc(NC(=O)CCNC(=O)c2ccco2)c1	0	-15	0	2	51*	-1
Cc1cccc(-c2nnc(C(C)Nc3cccc(C(=O)NC4CC4)c3)o2)c1 (configuration not stated)	i	4	x	x	x	x
CSCCC(NC(=O)COc1ccccc1)C(=O)N1CCN(C(C)=O)CC1 (configuration not stated)	0	3	u	1	18	10
O=C(NC1CCC(CC2CCC(NC(=O)C(Cl)Cl)CC2)CC1)C(Cl)Cl (configuration not stated)	0	1	0	-2	14	7
O=[N+]([O-])c1ccc(Oc2ccc(S(=O)(=O)Nc3ccccc3)cc2)cc1	i	0	388*	11	-11	-5
O=c1cnnc(N/N=C/c2ccccn2)[nH]1	i	8	u	0	14	63*
CCCCC(=O)c1ccc(OC(=O)c2ccc([N+](=O)[O-])cc2)cc1	i	-1	0	x	x	x
SMILES	BH1578 lux ind	MazEF act	PfHsp40 yeast	SARS 3CLpro inh	VHR inh abs	BJeLR viability
O=C(NNC(=S)NC1CC2C=CC1C2)c1cccnc1 (configuration not stated)	i	4	3	-2	40	-12
CCN(CC)Cc1c[nH]c2ccccc12	-1	4	1	-2	11	x
O=C1C2Sc3[nH]c(=O)sc3C(c3ccccc3)C2C(=O)N1c1ccc(Cl)cc1 (configuration not stated)	i	-4	0	4	25	x
COc1ccc(CCN2C(=O)C=CC2=O)cc1OC	i	5	138*	x	x	x
CCOc1ccc(N/N=C(/C#N)C(N)=O)cc1	i	-3	363*	-6	16	-6
Cc1cc(C=C2C(=O)c3ccccc3C2=O)c(C)n1C	0	9	-2	-6	26	6
CC1(C)Cc2c(sc3nc4n(c(=O)c23)CCC4)CO1	x	1	-1	5	7	14
CCOC(=O)/C(=C\c1ccccc1)C(=O)c1cc(C(C)=O)c(Nc2ccccc2)s1	0	-9	1	-3	-1	6
Cc1ccccc1C(=O)Nc1cccc(NC(=S)NC(=O)c2cccs2)c1	+	-6	0	-3	14	-3
COc1ccc2c(c1)S/C(=C\C(=O)c1ccncc1)N2C	0	141*	174*	-3	5	-4
CN(Cc1ccccc1)C(=O)c1ccccc1C(=O)OCC(=O)N(Cc1ccccc1)C(C)(C)C	0	0	2	x	x	x
COc1cc(/C=C/c2nc(-c3ccccc3O)n[nH]2)cc(OC)c1OC	i	6	42*	9	12	1
Cc1ccc(OCC(=O)O)c(O)c1	x	6	-1	x	x	x
CC1(C(=O)NS(=O)(=O)C2CC2)CCN(C(=O)c2cccc(OC(F)(F)F)c2)C1 (configuration not stated)	i	x	x	x	x	x
Cn1nc(N)c2c(-c3ccc(Cl)cc3)c(C#N)c(N)nc21	0	6	1	-4	-1	0
COc1ccccc1C(=O)NNC(=S)NC(=O)c1ccco1	0	3	71*	-6	-8	20
Cc1ccc(C(=O)NCCCNC(=O)c2ccccc2C)cn1	0	14	-1	-5	34	-3
Cc1cc(C(=O)OCC(=O)NC2CCCC(C)C2C)c(C)o1 (configuration not stated)	i	5	62*	x	x	x
COc1cccc(/C=C2\SC(=S)N(CCCC(=O)N(CCO)c3ccccc3)C2=O)c1	i	-24	1	4	19	55*
COc1cc2nc(N3CCNCC3)nc(N)c2cc1OC	-11	-3	186*	2	-5	3
O=C(NC1CC1)c1ccc2sc([C@H]3C[C@H](O)[C@@H](CO)O3)nc2c1	-1	x	x	x	x	x
Cc1ccc(N2C(=O)C3Sc4[nH]c(=O)sc4C(c4ccccc4)C3C2=O)cc1 (configuration not stated)	+	-3	1	1	20	x
C[C@@H](C(=O)NCc1ccccc1)N1C(=O)C2CC=CCC2C1=O (some centres not stated)	25*	0	-1	-1	-6	-15
